The structures appear in SMILES notation. Inconclusive results are not listed. Calls of active or inactive are those of the source. Unless noted, calls come from the whole dose curve; as a rule, active = well fitted curve in the direction sought with a large enough effect; inconclusive = small, poorly fitted or top-dose-only effect, or another doubt; inactive = no such curve, though single readings can be large; an effect the other way counts as inactive or inconclusive.

The values that follow come from PubChem BioAssay (NCATS).

In assay [1] the target is Phospholipid hydroperoxide glutathione peroxidase GPX4 (Homo sapiens) (UniProt P36969). The assay is described as follows: Primary qHTS Assay for Inhibitors of Recombinant Selenoprotein Glutathione Peroxidase 4 (GPX4) (AID 1845192). Note: nearly all actives have a fitted effect of over 65% in size. Note: potency is the fitted concentration of half-maximal effect. The essentials: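 qHTS, GR-coupled: GPX4 200 nM + cpd 30 min RT → GSH 1 mM, NADPH 0.5 mM, GR 100 nM → CHP 0.5 mM start; fluor 340/450 at t0 and t15 min; no-enzyme wells as control.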
Sequence of Phospholipid hydroperoxide glutathione peroxidase GPX4 (Homo sapiens) (P36969 whole entry, looked up): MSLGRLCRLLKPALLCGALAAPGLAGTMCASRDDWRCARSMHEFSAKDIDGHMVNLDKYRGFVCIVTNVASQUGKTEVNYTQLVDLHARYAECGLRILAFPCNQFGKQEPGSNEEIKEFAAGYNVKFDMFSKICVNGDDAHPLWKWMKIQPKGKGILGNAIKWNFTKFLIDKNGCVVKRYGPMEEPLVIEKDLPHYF
(qHTS replaces the single test concentration by a dilution series.)

Assay [2] has as its target Luciferin 4-monooxygenase (Photinus pyralis) (UniProt P08659). The assay is described as follows: Primary firefly luciferase (FLuc) qHTS assay for identification of artifact compounds. (AID 1845220). Note: nearly all actives have a fitted effect of over 60% in size. Note: potency is the fitted concentration of half-maximal effect. The essentials: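 Reaction readout was CCD-imaged luminescence, taken 5 min after adding 10 nM purified firefly enzyme to compound-treated wells holding 10 uM luciferin and ATP in pH 7.6 buffer.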

The nature of assay [3]: Primary fluorescence-based thiol-reactive (MSTI) qHTS assay for identification of artifact compounds. (AID 1845221).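 Note: thiol-reactive compounds lower the probe fluorescence signal; nearly all actives have a fitted effect of over 65% in size.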 In outline:
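A multi-concentration qHTS design tested compounds against 4 uM MSTI, pH 7.4 phosphate-buffered saline. Plates were protected from light for 1 h at room temperature before imaging fluorescence.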

For assay [4], the system named is Nanoluciferase (engineered Oplophorus gracilirostris luciferase). Description: Primary Nanoluciferase (NLuc) qHTS assay for identification of artifact compounds. (AID 1845222).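 Note: NLuc secreted into diluted conditioned medium of S16 cells.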 The essentials: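 Concentration-response data were obtained by luminescence after 5 min with Nano-Glo substrate at 1:100. The enzyme was diluted S16 NLuc-expressing cell medium, preincubated with compound for 15 min at RT. Curves were fitted with a 4-parameter Hill model.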

Assay [5] can be described thus: Primary redox qHTS assay for identification of artifact compounds. (AID 1845223).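 Note: 0% = DMSO and 100% = reference compound.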 In outline: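 Redox-cycling detection via DTT (250 uM final) oxidation coupled to Amplex Red (25 uM)/HRP (250 mU/mL) in HBSS. 15 min preincubation plus 30 min after DTT, room temperature. Ex/Em 525/598 nm; 4-parameter Hill fit against DMSO and 10 uM DA3003.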
The nature of assay [6]: qHTS drug screen for cell cycle checkpoint inhibitors in PARPi-resistant BRCA-mutant ovarian cancer cell lines. (AID 1963452; calls by dose curve). The note with it: PEO1/OlaR viability, CellTiter-Glo luminescence, 96 h, stronger effect = lower value. The essentials:
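PEO1, PEO4 and PEO1/OlaR ovarian cancer cells, 600 per well, exposed 96 h at 37C to a dilution series. Viability read by CellTiter-Glo luminescence, normalized to DMSO and empty wells; activity summarized as Z-AUC.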

Assay [7] can be described thus: qHTS profiling for inhibitors of Plasmodium falciparum proliferation (AID 504749). Note: potency is the fitted concentration of half-maximal effect; nearly all actives have a fitted effect of over 60% in size. The note with it: P. falciparum in erythrocytes, SYBR Green DNA, 72 h. The essentials: (§1)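 Quantitative HTS: compounds pinned into medium, infected erythrocytes added (0.3% parasitemia, 2.5% hematocrit), 72 h culture at 37 C under 5% CO2. Saponin/Triton lysis with SYBR Green I, overnight RT, then fluorescence read.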

The next assay relates to 3D7. Described as above. As to conditions: P. falciparum in erythrocytes, SYBR Green DNA, 72 h; series mostly up to 28.7 µM. In outline: as §1
Where [8] appears, read: measured here: PEO1 parental Z-AUC.

On to `Cn1cc(S(C)=O)c(=O)c2ccc(F)cc21` (configuration not stated), for which the Potency entry in assay [1], in assay [2], in assay [3] and in assay [4] was “inactive” each time. Besides, the result in assay [5] was inactive.

Regarding `Nc1c(NC/C=C\COc2cc(CN3CCCCC3)ccn2)c(=O)c1=O`, the Potency entry in assay [2], in assay [3] and in assay [4] was “inactive” throughout. In assay [5], the result was inactive.

Regarding `CCCCCOc1ccc(C2SC(=O)NC2=O)cc1OCC` (configuration not stated), in assay [1], the Potency is 22.4 µM (active). The Potency entry in assay [2], in assay [3] and in assay [4] was “inactive” throughout. Also, the call in assay [5] was inactive.

`CN1C(CSCC(F)(F)F)Nc2cc(Cl)c(S(N)(=O)=O)cc2S1(=O)=O` (configuration not stated): the Potency entry in assay [1] was “inactive”.

`O=C(O)[C@H](O)[C@@H](O)[C@H](O[C@@H]1O[C@H](CO)[C@H](O)[C@H](O)[C@H]1O)[C@H](O)CO`: the Potency result in assay [1] is “inactive”. For the same molecule, the Z-AUC in assay [6] is 0.899 (inactive); in assay [6] (setting [8]), 1.15; in assay [6] (measured here: PEO4 Z-AUC) it was 1.21.

Consider `CO/N=C(/C(=O)N[C@@H]1C(=O)N2C(C(=O)O)=C(Cn3nnc(C)n3)CS[C@H]12)c1csc(N)n1`, for which the Potency entry in assay [1], in assay [2], in assay [3] and in assay [4] was “inactive” throughout. The molecule was classed as inactive in assay [5].

As for `CCC(=O)Oc1ccc2c(c1)CC[C@@H]1[C@@H]2CC[C@@]2(C)[C@H]1C[C@@H](OC(=O)CC)[C@@H]2OC(=O)CC`, in assay [1], the Potency entry was “inactive”.

In the case of `O=C(NN1CCCC1)NS(=O)(=O)c1ccc(Cl)cc1`, the Potency result in assay [1], in assay [2], in assay [3] and in assay [4] was “inactive” each time. Further, the result in assay [5] was inactive.

With `CCCCC/C=C\C/C=C\CCCCCCCC(=O)NC(C)c1ccccc1` (configuration not stated), the Potency entry in assay [1] was “inactive”.

As for `O=C1NC(=O)/C(=C/c2ccc3c(c2)OC(F)(F)O3)S1`, the Potency entry in assay [1], in assay [3] and in assay [4] was “inactive” each time. Besides, the Potency in assay [2] is 9.53 µM (active). Also, the result in assay [5] was inactive. In addition, the Z-AUC in assay [6] is -0.958 (inactive); in assay [6] (setting [8]), -0.173; in assay [6] (measured here: PEO4 Z-AUC), -0.926.

For the molecule `C1N2CN3CN1CN(C2)C3`, the Potency result in assay [1] is “inactive”.

For the molecule `CCCCCCCCCCCCCC[N+](C)(C)C`, the Potency in assay [7] (parasite line A) is 5.01 µM (active); in assay [7] (parasite line B), 7.08 µM (active); in the assay on 3D7 it was 3.98 µM (active).

With `C=CC[N+]1([C@H]2C[C@H]3[C@@H]4CC[C@H]5C[C@H](OC(C)=O)[C@@H](N6CCCCC6)C[C@]5(C)[C@H]4CC[C@]3(C)[C@H]2OC(=O)CC)CCCCC1`, the Potency entry in assay [1], in assay [2], in assay [3] and in assay [4] was “inactive” throughout.
